From PubChem BioAssay (NCATS) come the findings set out here.

One experiment deals with Furin (Homo sapiens) (UniProt P09958). The experiment can be described thus: Furin counterscreen qHTS for Zika virus inhibitors (AID 1347149).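 For activity change, negative = inhibition: purified recombinant full-length human furin enzyme at 5 nM; fluorescence gain from furin cutting a BOC-RVRR-AMC peptide substrate over 15 min; top concentration of the series differs between compounds; plate controls were no-inhibitor control for no effect and no-enzyme control for full effect.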 Note: nearly all actives have a fitted effect of over 70% in size. Note: potency is the fitted concentration of half-maximal effect. Summed up:
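Counterscreen measures cleavage of 2 microM BOC-RVRR-AMC, below its ~15 microM Km, by 5 nM full-length human furin at pH 7.0 after a 15-min compound preincubation. Inhibition derives from the 15-min fluorescence increase at 37C.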
On the technique in general: The purpose of a counterscreen is to sort out artefacts and off-target activity.

The nature of experiment [1]: Confirmatory screen GU Rhodamine qHTS for Zika virus inhibitors qHTS (AID 1347157).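 For activity change, negative = inhibition: plate controls were no-inhibitor wells for no effect and no-enzyme wells for full effect.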 Note: nearly all actives have a fitted effect of over 70% in size. Note: potency is the fitted concentration of half-maximal effect. The procedure, abridged:
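Percent inhibition derives from the 15-min fluorescence change (ex 480, em 540 nm), normalized to no-enzyme and no-inhibitor wells. Reactions contained 25 nM NS2B-NS3 complex and 1.5 microM substrate in 10 mM Tris-HCl pH 8.0.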
In general terms: qHTS replaces the single test concentration by a dilution series.

In experiment [2] the target is Cytochrome P450 3A4 (Homo sapiens) (UniProt P08684). The experiment can be described thus: qHTS Assay for Inhibitors and Substrates of Cytochrome P450 3A4 (AID 884). For activity change, negative = inhibition: % is set by controls: 0 for no effect and ±100 for the full control effect. Note: nearly all actives have a fitted effect of over 50% in size. Note: potency is the fitted concentration of half-maximal effect. Summed up: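 Luminescent readout of luciferin produced by CYP3A4 (20 nM) dealkylation of Luciferin-PPXE, 25 uM (its KM). NADPH-driven reaction ran 60 min at RT after 10 min compound preincubation; data scaled to 57 uM ketoconazole as 100% inhibition.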
Sequence of Cytochrome P450 3A4 (Homo sapiens) (P08684 whole entry, looked up): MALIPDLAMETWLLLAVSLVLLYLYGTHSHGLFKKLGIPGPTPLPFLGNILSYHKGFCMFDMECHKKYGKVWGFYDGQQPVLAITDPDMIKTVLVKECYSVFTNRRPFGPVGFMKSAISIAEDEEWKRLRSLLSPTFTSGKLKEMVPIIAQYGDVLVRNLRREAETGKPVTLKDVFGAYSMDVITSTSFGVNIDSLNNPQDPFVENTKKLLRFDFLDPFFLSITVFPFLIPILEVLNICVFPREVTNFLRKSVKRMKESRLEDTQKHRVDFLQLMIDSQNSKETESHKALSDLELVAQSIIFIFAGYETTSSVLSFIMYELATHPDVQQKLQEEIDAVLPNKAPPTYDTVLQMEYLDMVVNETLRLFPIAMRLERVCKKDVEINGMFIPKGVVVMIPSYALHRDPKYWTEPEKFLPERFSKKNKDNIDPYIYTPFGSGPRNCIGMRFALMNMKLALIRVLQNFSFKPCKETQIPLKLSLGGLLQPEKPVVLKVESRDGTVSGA

For experiment [3] the target is unchanged. The experiment can be described thus: qHTS Assay for Activators of Cytochrome P450 3A4 (AID 885). Note: nearly all actives have a fitted effect of over 65% in size. The procedure, abridged: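 Luminescent readout of luciferin formed from 25 uM Luciferin-PPXE (KM level) by 20 nM CYP3A4 in 200 mM KPO4, with 60 min NADPH-driven reaction at room temperature after 10 min compound exposure. Ketoconazole (57 uM) defined 100% inhibition.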

Experiment [4] is described as follows: Confirmation and Secondary Assay for Modulators of Hemoglobin Beta Chain Splicing at IVS2 654 locus (AID 910).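 Note: per-well total GFP intensity by laser scanning cytometry after 2-day treatment; % of control where 0% means no effect.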 The procedure, abridged: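 HeLa cells stably carrying EGFP interrupted by mutant beta-globin IVS2-654 intron (CMV-driven) were treated with compound for 2 days at 37C; corrected splicing was scored as total peak GFP intensity per well (488 nm excitation, 500-520 nm emission).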

Experiment [5] addresses Ubiquitin carboxyl-terminal hydrolase 1 (Homo sapiens) (UniProt O94782). The experiment can be described thus: Inhibitors of USP1/UAF1: Pilot qHTS (AID 504865). Note: potency is the fitted concentration of half-maximal effect; nearly all actives have a fitted effect of over 35% in size. The procedure, abridged: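 USP1/UAF1 complex at 1 nM preincubated 15 min at room temperature with compound, then Ub-Rho substrate added at 150 nM final. Fluorescence (480/540 nm) read kinetically in 50 mM HEPES pH 7.8, 0.5 mM EDTA, 1 mM TCEP, 0.1 mg/ml BSA, 0.01% Tween-20.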

A short description of experiment [6]: ZIKV-mCherry secondary qHTS for Zika virus inhibitors (AID 1347158). Note: top concentration of the series differs between compounds. The procedure, abridged:
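Read-out is percent infection: mCherry-positive Vero cells (nuclear-proximal intensity >450 RFU, 3 SD above negative controls) counted by high-content imaging of Hoechst-stained, PFA-fixed wells after 48-72 h with ZIKV-mCherry at MOI 1 and compound.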

Experiment [7] is described as follows: Confirmatory screen NINDS Rhodamine qHTS for Zika virus inhibitors (AID 1347161).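 For activity change, negative = inhibition: purified Zika NS2B-NS3 protease with linked NS2B cofactor domain and Rhodamine110 peptide substrate; plate controls were no-inhibitor control for no effect and no-enzyme control for full effect.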 Note: nearly all actives have a fitted effect of over 60% in size. Note: potency is the fitted concentration of half-maximal effect. Summed up:
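Percent inhibition, normalized to uninhibited and enzyme-free controls, is fitted to a 4-parameter Hill equation. Fluorescence change comes from a 15-min cleavage of 1.5 microM bis-peptide Rhodamine110 substrate by 25 nM linked NS2B-NS3 at room temperature.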

Experiment [8] relates to Zika virus NS2B-NS3 protease (linked). Kind of experiment: 384 well plate NINDS AMC confirmatory qHTS for Zika virus inhibitors (AID 1347163). Note: potency is the fitted concentration of half-maximal effect; nearly all actives have a fitted effect of over 50% in size. Summed up: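 Enzyme (5, 30 or 60 nM final) first met test compounds for ~15 min. The AMC-tagged peptide Ac-VKTGKR-AMC followed at 30 microM. Fluorescence was then recorded at 25 min and scaled against no-enzyme and no-inhibitor wells.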

Experiment [9] deals with Zika virus NS2B-NS3 protease (linked construct). The experiment can be described thus: 384 well plate NINDS Rhodamine confirmatory qHTS for Zika virus inhibitors (AID 1347164).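 Note: fluorescence from protease cleavage of Ac-LKRR-rhodamine 110 substrate; top concentration of the series differs between compounds; plate controls were no-inhibitor control for no effect and no-enzyme control for full effect; nearly all actives have a fitted effect of over 65% in size.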 The procedure, abridged:
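Linked NS2B-NS3 protease (final 5, 30 or 60 nM) preincubated ~15 minutes with compounds, then 10 microM Ac-LKRR-Rhodamine 110 added. Fluorescence (485/538 nm) read after 25 minutes at room temperature, normalized to no-enzyme and no-inhibitor controls.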

Experiment [10] is described as follows: Tertiary RLuc qRT-PCR qHTS assay for Zika virus inhibitors (AID 1347169). Note: top concentration of the series differs between compounds; % is set by controls: 0 for no effect and ±100 for the full control effect; nearly all actives have a fitted effect of over 55% in size. Summed up: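 Vero cells (1,000/well) infected with recombinant ZIKV-RLuc (Cambodian) at MOI 1-2 after compound addition, 48-72 hrs at 37 degrees C. Live-cell Renilla luciferase substrate added; luminescence read after 1-1.5 hrs.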
A short description of experiment [11]: Confirmation and Secondary Assay for Modulators of Hemoglobin Beta Chain Splicing at IVS2 705 locus (AID 930).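 Note: HeLa cells stably expressing the EGFP-705 splicing reporter; GFP fluorescence per well restored by corrected splicing of the IVS2-705 intron in EGFP; % of control where 0% means no effect.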 Summed up:
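Per-well GFP, captured at 1 x 8 µm resolution with 488 nm excitation, served as the read-out for HeLa EGFP-705 cells incubated 2 days with test compound versus DMSO.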

Experiment [12] in a line: qHTS Assay for Lipid Storage Modulators (AID 1519; calls by dose curve). To be noted: Drosophila S3 cells, BODIPY lipid droplet/cell ratio, laser cytometry, cells loaded with oleic acid; for activity change, negative = inhibition: at 57.5 µM (top of the series). The procedure, abridged:
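Cells seeded at 5,000 per well were treated with compounds over a concentration series and loaded with oleic acid (400 uM, as added). Lipid droplet fluorescence (488 nm excitation, 500-530 nm channel) was read by laser-scanning cytometry and normalized to 20 uM Triacsin C.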

The test system of experiment [13] is Zika virus NS2B-NS3 protease (linked construct). Kind of experiment: Confirmatory screen NINDS AMC qHTS for Zika virus inhibitors (AID 1347152).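 Note: AMC fluorescence gain from cleaved Bz-Nle-KRR-AMC substrate over 15 min; top concentration of the series differs between compounds; 0% = no-inhibitor control and -100% = no-enzyme control; nearly all actives have a fitted effect of over 70% in size.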 Summed up: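 Linked NS2B-NS3 protease, 1 nM, in 10 mM Tris-HCl pH 8.0, 0.01% Tween 20; compounds preincubated 15 min at room temperature. Nle-KRR-AMC 10 microM (Km 18.3 µM); 15-min fluorescence change (340/450 nm) fitted to 4-parameter Hill.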

In experiment [14] the test system is Zika virus NS2B-NS3 protease (unlinked complex). The experiment can be described thus: Confirmatory screen GU AMC qHTS for Zika virus inhibitors (AID 1347153).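 Note: percent inhibition with 0% = no inhibitor control and 100% = no enzyme control; nearly all actives have a fitted effect of over 70% in size.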 The procedure, abridged:
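Compounds were preincubated 15 min at room temperature with 25 nM noncovalent NS2B-NS3 protease at pH 8.0; AMC substrate added at 10 microM and 15-min fluorescence gain (340/450 nm) converted to percent inhibition, fitted 4-parameter.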

The nature of experiment [15]: Vero cells viability qHTS for Zika virus inhibitors (AID 1347167). Note: % is set by controls: 0 for no effect and ±100 for the full control effect. The procedure, abridged: (§1)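 To flag cytotoxic protease inhibitors, viability is measured by ATP-dependent luminescence (CellTiter Glo) after cells attached overnight receive compound for 24 to 48 hours in DMEM with 4% FBS.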
Experiment [16] in a line: HepG2 cells viability qHTS for Zika virus inhibitors (AID 1347168). Note: % is set by controls: 0 for no effect and ±100 for the full control effect. The procedure, abridged:
as §1

A short description of experiment [17]: Primary qHTS for small molecule stabilizers of the endoplasmic reticulum resident proteome: Secreted ER Calcium Modulated Protein (SERCaMP) assay (AID 1508630). Note: % is set by controls: 0 for no effect and ±100 for the full control effect. The procedure, abridged:
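The SH-SY5Y reporter protocol was run at 3 concentrations up to 38.3 uM (primary) or 11 concentrations (follow-up): 16 h compound, 100 nM thapsigargin for 4 h, then extracellular luciferase luminescence.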

Experiment [18] has as its system Zika virus NS2B-NS3 protease. Kind of experiment: Primary screen GU AMC qHTS for Zika virus inhibitors (AID 1347154). The procedure, abridged: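 Unlinked Zika NS2B hydrophilic domain/NS3 protease domain noncovalent complex (25 nM final) in 10 mM Tris-HCl pH 8.0, 0.01% Tween 20, with AMC peptide substrate. Fluorescence (ex 340, em 450 nm) change over 15 min, room temperature; percent inhibition fitted to 4-parameter Hill equation.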

The target in experiment [19] is Tyrosyl-DNA phosphodiesterase 1 (Homo sapiens) (UniProt Q9NUW8). Kind of experiment: Confirmation Assay for Inhibitors of Tyrosyl-DNA Phosphodiesterase (TDP1) (AID 489007). Note: potency is the fitted concentration of half-maximal effect; nearly all actives have a fitted effect of over 40% in size. The settings on record: recombinant human TDP1 enzymatic activity, dose-response. The procedure, abridged:
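AlphaScreen read-out: streptavidin donor and anti-FITC acceptor beads (10 ug/ml) bind intact substrate, so Tdp1 removal of tyrosine-FITC lowers signal. Enzyme 1 nM, substrate 15 nM, 5 min reaction at room temperature after 15 min compound preincubation.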

For experiment [20], the target named is Rap guanine nucleotide exchange factor 3 (Homo sapiens) (UniProt O95398). Kind of experiment: Confirmatory qHTS for agonist of cAMP-regulated guanine nucleotide exchange factor 3 (EPAC1) (AID 1645881).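 Note: EPAC1 catalysed release of BODIPY-GDP from Rap1B seen as fluorescence loss; 100% = effect of cAMP agonist control; nearly all actives have a fitted effect of over 75% in size.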
Sequence of Rap guanine nucleotide exchange factor 3 (Homo sapiens) (O95398 whole entry, looked up): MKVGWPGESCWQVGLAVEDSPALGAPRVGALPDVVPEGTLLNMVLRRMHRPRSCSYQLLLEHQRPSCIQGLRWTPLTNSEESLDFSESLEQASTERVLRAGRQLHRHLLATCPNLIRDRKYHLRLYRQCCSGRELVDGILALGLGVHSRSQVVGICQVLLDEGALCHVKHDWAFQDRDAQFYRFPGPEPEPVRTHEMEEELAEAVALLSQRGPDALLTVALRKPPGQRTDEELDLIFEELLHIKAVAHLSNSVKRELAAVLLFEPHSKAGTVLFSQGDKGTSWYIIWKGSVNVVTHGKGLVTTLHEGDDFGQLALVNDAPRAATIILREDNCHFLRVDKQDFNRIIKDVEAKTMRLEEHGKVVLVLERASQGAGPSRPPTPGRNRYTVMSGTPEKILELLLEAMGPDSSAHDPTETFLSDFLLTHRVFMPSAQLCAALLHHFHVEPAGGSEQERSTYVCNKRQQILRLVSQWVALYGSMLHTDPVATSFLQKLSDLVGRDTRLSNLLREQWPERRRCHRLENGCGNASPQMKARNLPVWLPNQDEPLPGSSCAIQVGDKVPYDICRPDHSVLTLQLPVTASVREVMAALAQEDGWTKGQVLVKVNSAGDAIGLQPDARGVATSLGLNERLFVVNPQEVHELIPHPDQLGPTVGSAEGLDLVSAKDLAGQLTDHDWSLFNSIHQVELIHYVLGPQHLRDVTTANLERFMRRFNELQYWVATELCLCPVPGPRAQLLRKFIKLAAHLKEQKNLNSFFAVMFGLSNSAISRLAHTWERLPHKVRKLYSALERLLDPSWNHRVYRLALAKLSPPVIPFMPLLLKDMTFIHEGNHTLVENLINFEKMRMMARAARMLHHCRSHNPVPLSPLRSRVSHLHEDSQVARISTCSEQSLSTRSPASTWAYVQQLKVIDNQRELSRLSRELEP
For experiment [21], the target named is Rap guanine nucleotide exchange factor 4 (Homo sapiens) (UniProt Q8WZA2). The experiment can be described thus: Confirmatory qHTS for agonist of cAMP-regulated guanine nucleotide exchange factor 4 (EPAC2) (AID 1645884).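 Note: nucleotide exchange releases bodipy-GDP from Rap1 and this lowers its fluorescence; % is set by controls: 0 for no effect and ±100 for the full control effect; nearly all actives have a fitted effect of over 65% in size.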
Sequence of Rap guanine nucleotide exchange factor 4 (Homo sapiens) (Q8WZA2 whole entry, looked up): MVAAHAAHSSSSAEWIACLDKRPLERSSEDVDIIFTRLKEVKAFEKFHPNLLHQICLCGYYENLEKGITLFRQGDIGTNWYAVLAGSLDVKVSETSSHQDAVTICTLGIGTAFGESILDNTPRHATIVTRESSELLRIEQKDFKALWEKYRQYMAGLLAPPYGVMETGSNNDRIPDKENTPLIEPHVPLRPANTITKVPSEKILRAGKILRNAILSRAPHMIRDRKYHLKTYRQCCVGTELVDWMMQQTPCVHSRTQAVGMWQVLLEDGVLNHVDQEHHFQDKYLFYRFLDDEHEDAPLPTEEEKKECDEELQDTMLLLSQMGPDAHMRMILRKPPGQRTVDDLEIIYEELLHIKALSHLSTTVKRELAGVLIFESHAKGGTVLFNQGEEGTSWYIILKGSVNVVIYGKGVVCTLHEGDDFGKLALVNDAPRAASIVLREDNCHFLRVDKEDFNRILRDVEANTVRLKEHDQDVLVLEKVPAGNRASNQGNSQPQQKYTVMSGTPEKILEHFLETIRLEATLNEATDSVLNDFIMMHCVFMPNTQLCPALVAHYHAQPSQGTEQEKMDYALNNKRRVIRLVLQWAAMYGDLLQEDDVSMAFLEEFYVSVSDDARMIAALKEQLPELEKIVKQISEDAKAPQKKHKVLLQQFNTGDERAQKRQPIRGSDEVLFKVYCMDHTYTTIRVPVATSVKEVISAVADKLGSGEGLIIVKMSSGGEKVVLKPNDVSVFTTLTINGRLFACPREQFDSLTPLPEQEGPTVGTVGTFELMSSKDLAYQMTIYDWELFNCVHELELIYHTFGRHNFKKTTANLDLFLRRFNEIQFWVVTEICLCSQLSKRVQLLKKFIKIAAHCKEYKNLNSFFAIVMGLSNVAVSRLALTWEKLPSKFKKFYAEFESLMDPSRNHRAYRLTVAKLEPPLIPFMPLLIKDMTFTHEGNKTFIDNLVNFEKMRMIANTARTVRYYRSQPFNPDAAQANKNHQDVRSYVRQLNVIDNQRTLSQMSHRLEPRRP
The target is the same in experiment [22]. Kind of experiment: Confirmatory qHTS for antagonist of cAMP-regulated guanine nucleotide exchange factor 4 (EPAC2) (AID 1645885). Note: % is set by controls: 0 for no effect and ±100 for the full control effect; nearly all actives have a fitted effect of over 25% in size.
In experiment [23] the target is Rap guanine nucleotide exchange factor 3 (Homo sapiens) (UniProt O95398). The experiment can be described thus: Counterscreen qHTS for antagonist of cAMP-regulated guanine nucleotide exchange factor 3 (EPAC1) (AID 1645888). Note: % of control where 0% means no effect. The procedure, abridged: (§2)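 Measured: fluorescence of BODIPY-GDP bound to Rap1B, which falls as exchange proceeds. Conditions include 50 uM competing GDP, 5 and 30 min reads, and a later cAMP challenge for antagonist detection.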

Experiment [24] shares this target. The experiment can be described thus: Counterscreen qHTS for agonist of cAMP-regulated guanine nucleotide exchange factor 3 (EPAC1) (AID 1645889). Note: % of control where 0% means no effect; nearly all actives have a fitted effect of over 40% in size. The procedure, abridged: as §2
Setting [25] is: measured here: cell count channel max response.
Where [26] appears, read: measured here: lipid channel max response.

SMILES strings stand for the structures. Results filed as inconclusive are left out. Calls of active or inactive are those of the source. Unless noted, calls come from the whole dose curve; as a rule, active = well fitted curve in the direction sought with a large enough effect; inconclusive = small, poorly fitted or top-dose-only effect, or another doubt; inactive = no such curve, though single readings can be large; an effect the other way counts as inactive or inconclusive.

Sequence of Furin (Homo sapiens) (P09958 whole entry, looked up): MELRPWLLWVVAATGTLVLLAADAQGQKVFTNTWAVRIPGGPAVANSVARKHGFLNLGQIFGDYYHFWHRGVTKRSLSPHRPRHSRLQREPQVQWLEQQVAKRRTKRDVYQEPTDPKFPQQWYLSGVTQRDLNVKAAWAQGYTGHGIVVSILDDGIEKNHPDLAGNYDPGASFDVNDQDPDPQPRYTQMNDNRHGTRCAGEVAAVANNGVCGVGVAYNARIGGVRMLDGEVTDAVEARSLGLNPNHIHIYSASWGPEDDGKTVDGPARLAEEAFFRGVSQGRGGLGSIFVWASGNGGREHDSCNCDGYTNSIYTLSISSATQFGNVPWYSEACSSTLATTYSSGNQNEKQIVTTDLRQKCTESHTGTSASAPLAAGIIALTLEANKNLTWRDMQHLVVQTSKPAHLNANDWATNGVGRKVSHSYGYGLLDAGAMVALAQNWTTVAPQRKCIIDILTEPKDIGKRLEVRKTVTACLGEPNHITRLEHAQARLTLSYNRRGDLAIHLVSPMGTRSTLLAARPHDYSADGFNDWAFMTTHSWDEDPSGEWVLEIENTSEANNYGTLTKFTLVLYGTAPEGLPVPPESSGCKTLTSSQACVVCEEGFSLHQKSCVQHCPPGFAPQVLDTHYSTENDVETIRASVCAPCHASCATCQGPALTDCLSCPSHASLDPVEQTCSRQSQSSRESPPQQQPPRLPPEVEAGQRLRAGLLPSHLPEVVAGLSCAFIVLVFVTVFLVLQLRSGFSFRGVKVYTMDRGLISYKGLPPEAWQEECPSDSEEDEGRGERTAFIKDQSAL
Sequence of Tyrosyl-DNA phosphodiesterase 1 (Homo sapiens) (Q9NUW8 whole entry, looked up): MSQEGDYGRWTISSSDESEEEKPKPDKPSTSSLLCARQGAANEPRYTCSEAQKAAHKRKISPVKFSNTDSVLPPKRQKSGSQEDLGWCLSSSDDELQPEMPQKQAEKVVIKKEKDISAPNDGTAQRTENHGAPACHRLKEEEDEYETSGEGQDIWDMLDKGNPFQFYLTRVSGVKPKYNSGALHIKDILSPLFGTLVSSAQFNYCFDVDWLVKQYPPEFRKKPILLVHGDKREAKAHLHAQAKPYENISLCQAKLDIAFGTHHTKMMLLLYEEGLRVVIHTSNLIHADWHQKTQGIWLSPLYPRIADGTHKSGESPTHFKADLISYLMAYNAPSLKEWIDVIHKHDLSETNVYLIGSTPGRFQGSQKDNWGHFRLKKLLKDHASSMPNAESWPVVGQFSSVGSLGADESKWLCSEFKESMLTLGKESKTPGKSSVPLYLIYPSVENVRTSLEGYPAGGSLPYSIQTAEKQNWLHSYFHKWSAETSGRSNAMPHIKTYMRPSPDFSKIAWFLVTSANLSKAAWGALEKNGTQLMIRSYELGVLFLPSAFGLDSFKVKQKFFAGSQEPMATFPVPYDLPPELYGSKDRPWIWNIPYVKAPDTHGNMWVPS
Sequence of Ubiquitin carboxyl-terminal hydrolase 1 (Homo sapiens) (O94782 whole entry, looked up): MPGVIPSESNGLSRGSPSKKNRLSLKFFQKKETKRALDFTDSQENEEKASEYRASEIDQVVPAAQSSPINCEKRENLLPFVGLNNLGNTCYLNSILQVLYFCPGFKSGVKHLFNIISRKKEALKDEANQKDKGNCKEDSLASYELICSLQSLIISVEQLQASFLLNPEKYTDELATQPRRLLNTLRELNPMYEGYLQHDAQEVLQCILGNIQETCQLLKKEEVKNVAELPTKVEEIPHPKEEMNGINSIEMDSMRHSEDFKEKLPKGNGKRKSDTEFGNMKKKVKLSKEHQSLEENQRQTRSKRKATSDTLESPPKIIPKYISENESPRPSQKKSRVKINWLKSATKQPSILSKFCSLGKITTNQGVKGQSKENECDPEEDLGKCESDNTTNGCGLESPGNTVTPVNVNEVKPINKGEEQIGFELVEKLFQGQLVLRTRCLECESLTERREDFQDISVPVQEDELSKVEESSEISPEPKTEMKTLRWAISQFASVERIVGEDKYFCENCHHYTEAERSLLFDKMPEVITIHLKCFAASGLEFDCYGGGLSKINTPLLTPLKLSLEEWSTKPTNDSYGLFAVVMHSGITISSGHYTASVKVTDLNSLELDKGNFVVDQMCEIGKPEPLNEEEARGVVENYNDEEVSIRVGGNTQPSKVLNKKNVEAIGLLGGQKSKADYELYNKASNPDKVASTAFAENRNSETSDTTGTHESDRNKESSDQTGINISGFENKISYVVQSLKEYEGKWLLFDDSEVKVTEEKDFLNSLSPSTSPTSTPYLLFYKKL

On to `O=C(COC(=O)c1cccc(NC(=O)c2ccc(Br)cc2)c1)c1ccc(Br)cc1`, for which the Potency entry (with Furin (Homo sapiens); in experiment [1]) was “inactive” in each case.
On to `O=c1cc(-c2cc(O)c(O)c(O)c2)oc2cc(O)cc(O)c12`, for which the Potency in experiment [2] was 20 µM (active); in experiment [5], 35.5 µM (active); in experiment [1], 44.7 µM (active); in [7], 31.6 µM (active); in [8] it was 63.1 µM (active). Besides, the Potency entry (in experiment [3]; with Furin (Homo sapiens); in [6]; in [9]; in experiment [10]) was “inactive” throughout. Further, in experiment [4], the result was inactive.
Regarding `CN(Cc1cnc2nc(N)nc(N)c2n1)c1ccc(C(=O)NC(CCC(=O)O)C(=O)O)cc1` (stereo unspecified), the Potency result in experiment [2], in [13], in experiment [14], in [15], in [16] and in [10] was “inactive” throughout. Besides, the Potency result in experiment [17] was “inactive”. Besides, the molecule was classed as inactive in experiment [4] and in [11]. Besides, the activity change, negative = inhibition in [12] is 6.64% (inactive). For the same molecule, the max response in [12] (setting [25]) is 7.14%; in experiment [12] (setting [26]), 16%. Also, the Potency in the experiment with Furin (Homo sapiens) was 21.5 µM (active).
Consider `Cc1oc2c(cc(NS(=O)(=O)c3ccc(Cl)cc3)c3ccccc32)c1C(=O)OCc1ccccc1`, for which the Potency entry (with Furin (Homo sapiens); in experiment [6]) was “inactive” each time. Besides, the figures for the Potency in experiment [1] and in [7] were 28.2 µM (active) and 39.8 µM (active), respectively.
In the case of `Cc1ccc2c(=O)c3ccccc3n(CCCN)c2c1C`, the results for the Potency (with Furin (Homo sapiens); in experiment [18]) were 24.1 µM (active) and 21.2 µM (active), respectively. Besides, the Potency entry in experiment [14], in experiment [15] and in [17] was “inactive” in each case.
As for `COc1ccc(-c2cc(=O)c3c(O)cc(O)c(-c4cc(-c5cc(=O)c6c(O)cc(O)cc6o5)ccc4OC)c3o2)cc1`, the Potency result in [3] is “inactive”. Moreover, the activity change, negative = inhibition in experiment [12] was 6.01% (inactive). In addition, the max response in [12] (setting [25]) was -20.7%; in [12] (setting [26]), -15.6%.
On to `O=C(O)CSc1nc2ccc(NC(=O)COc3ccc(Cl)cc3)cc2s1`, for which, in [19], the Potency is 11.2 µM (active).
Regarding `O=C(O)CCc1ccc(-c2ccc(Cl)cc2)n1-c1cccc(C(F)(F)F)c1`, the result in [20], in experiment [21] and in [23] was inactive. The activity change, negative = inhibition in [22] is 25.6% [at 12.7 µM] (inactive). For the same molecule, the Potency result in [24] was “inactive”.
As to `O=C1OCC2=C1C(c1cccc(Cl)c1)CC(=O)N2c1ccc(C(F)(F)F)cc1` (stereo unspecified), the Potency entry (with Furin (Homo sapiens); in [1]; in [7]; in [10]) was “inactive” throughout.
For the molecule `O=C(OCC#CCSc1nnc(-c2cccc3ccccc23)o1)c1ccc(Cl)c(C(F)(F)F)c1`, the values for the Potency (with Furin (Homo sapiens); in [1]) were 52.7 µM (active) and 25.1 µM (active), respectively. The Potency entry in experiment [7] and in experiment [10] was “inactive” each time.
Turning to `O=C(OCC#CCSc1nnc(-c2cccc3ccccc23)o1)c1cccc(C(F)(F)F)c1`, the Potency with Furin (Homo sapiens) was 37.3 µM (active). The Potency entry in [1], in [7] and in [10] was “inactive” each time.
Consider `O=C(OCc1cccc(C(F)(F)F)c1)c1ccc(-c2nnn(Cc3ccc(F)cc3)n2)cc1`, for which the Potency entry (in the experiment with Furin (Homo sapiens); in experiment [1]; in [7]; in [10]) was “inactive” in each case.
